± gives the standard deviation of the averaged measurements.
The compounds below were run on IL-6-GFP PC-9GR (assay: cell viability (CCK-8 OD) relative to DMSO control (fraction of control); higher = more viable cells). Conditions: compound concentration: 10 uM; treatment time: 48 h.
How it was run: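 Compounds from a purchased library of 510 were each tested at a final 10 μM for 48 h on PC-9 and PC-9GR lung cancer cells plated at 3000 cells/well in 96-well plates. These cells overexpressed IL-6-GFP from a lentiviral construct. Viability came from CCK-8 absorbance, given as the optical density of each well over that of the vehicle control well, across independent replicates numbering two.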

Row | SMILES | cell viability
1 | CC(CCC(=O)[O-])C1CCC2C3C(O)CC4CC(O)CCC4(C)C3CC(O)C12C.[Na+] (configuration not stated) [Sodium cholate] | 0.344 ± 0.23
2 | COc1nc2ccc(Br)cc2cc1C(c1ccccc1)C(O)(CCN(C)C)c1cccc2ccccc12 (configuration not stated) [Bedaquiline] | 0.849 ± 0.0096
3 | CCOC(=O)N1CCC(=C2c3ccc(Cl)cc3CCc3cccnc32)CC1 [Loratadine] | 1.12 ± 0.032
4 | COc1ccc2c(c1)c(CC(=O)O)c(C)n2C(=O)c1ccc(Cl)cc1 [Indomethacin] | 0.478 ± 0.33
5 | CCc1cccc2c3c([nH]c12)C(CC)(CC(=O)O)OCC3 (configuration not stated) [Etodolac] | 1.22 ± 0.018
6 | O=c1oc2cc(O)ccc2s1 [Tioxolone] | 1.06 ± 0.041
7 | COc1cccc2c1C(=O)c1c(O)c3c(c(O)c1C2=O)CC(O)(C(C)=O)CC3OC1CC(N)C(O)C(C)O1.Cl (configuration not stated) [Daunorubicin HCl] | 0.0902 ± 0.071
8 | NC(CCC(=O)NC(CS)C(=O)NCC(=O)O)C(=O)O (configuration not stated) [Glutathione] | 1.06 ± 0.11
9 | CN(N=O)C(=O)NC1C(O)OC(CO)C(O)C1O (configuration not stated) [Streptozotocin (STZ)] | 1.23 ± 0.087
10 | O=C([O-])c1cc(N=Nc2ccc(O)c(C(=O)[O-])c2)ccc1O.[Na+].[Na+] [Olsalazine Sodium] | 1.12 ± 0.053
11 | COC(=O)NC(C(=O)N1CCCC1c1ncc(-c2ccc3c(c2)OC(c2ccccc2)n2c-3cc3cc(-c4cnc(C5CCCN5C(=O)C(NC(=O)OC)C(C)C)[nH]4)ccc32)[nH]1)C(C)C (configuration not stated) [Elbasvir] | 0.497 ± 0.03
12 | COc1ccc(C2OCC3C(c4cc(OC)c(OC)c(OC)c4)OCC23)cc1OC (configuration not stated) [Magnolin] | 0.791 ± 0.087
13 | Cc1cccc(N(C)C(=S)Oc2ccc3ccccc3c2)c1 [Tolnaftate] | 1.38 ± 0.047
14 | CC1(C)SC2C(NC(=O)C(c3ccccc3)S(=O)(=O)[O-])C(=O)N2C1C(=O)[O-].[Na+].[Na+] (configuration not stated) [Sulbenicillin Sodium] | 0.802 ± 0.17
15 | Cc1ccc(C2OC(CO)C(O)C(O)C2O)cc1Cc1ccc(-c2ccc(F)cc2)s1.Cc1ccc(C2OC(CO)C(O)C(O)C2O)cc1Cc1ccc(-c2ccc(F)cc2)s1.O (configuration not stated) [Canagliflozin hemihydrate] | 1.12 ± 0.2
16 | CC(=O)O.CCNC(=O)C1CCCN1C(=O)C(CCCNC(=N)N)NC(=O)C(CC(C)C)NC(=O)C(CC(C)C)NC(=O)C(Cc1ccc(O)cc1)NC(=O)C(CO)NC(=O)C(Cc1c[nH]c2ccccc12)NC(=O)C(Cc1c[nH]cn1)NC(=O)C1CCC(=O)N1 (configuration not stated) [Leuprolide Acetate] | 1.16 ± 0.31
17 | COC1CC2CCC(C)C(O)(O2)C(=O)C(=O)N2CCCCC2C(=O)OC(C(C)CC2CCC(OP(C)(C)=O)C(OC)C2)CC(=O)C(C)/C=C(\C)C(O)C(OC)C(=O)C(C)CC(C)/C=C/C=C/C=C/1C (configuration not stated) [Ridaforolimus (Deforolimus, MK-8669)] | 1.15 ± 0.22
18 | CC(=O)OC[C@H]1O[C@@H]([S-])[C@H](OC(C)=O)[C@@H](OC(C)=O)[C@@H]1OC(C)=O.CCP(CC)CC.[Au+] [Auranofin] | 0.00506 ± 0.12
19 | COc1cc(C2Oc3ccc(C4Oc5cc(O)cc(O)c5C(=O)C4O)cc3OC2CO)ccc1O (configuration not stated) [Silymarin] | 1.53 ± 0.29
20 | COc1cc(/C=C/C(=O)/C=C(O)/C=C/c2ccc(O)c(OC)c2)ccc1O [Curcumin] | 1.36 ± 0.48
21 | CCCCCCCCCCCCCCCCCCOP(=O)([O-])OC1CC[N+](C)(C)CC1 [Perifosine (KRX-0401)] | 0.943 ± 0.084
22 | COc1ccc(-c2ccc3cc(C(=O)O)ccc3c2)cc1C12CC3CC(CC(C3)C1)C2 [Adapalene] | 1.15 ± 0.15
23 | COc1ccc2cc(C(C)C(=O)[O-])ccc2c1.[Na+] (configuration not stated) [Naproxen Sodium] | 1.36 ± 0.035
24 | N#CC1(c2ccc(NC(=O)c3cccnc3NCc3ccncc3)cc2)CCCC1 [Apatinib] | 0.0432 ± 0.2
25 | Cc1nnc(C(=O)NC(C)(C)c2nc(C(=O)NCc3ccc(F)cc3)c(O)c(=O)n2C)o1 [Raltegravir (MK-0518)] | 1.21 ± 0.063
26 | C/C=C(/C(=C/C)c1ccc(O)cc1)c1ccc(O)cc1 [Dienestrol] | 1.06 ± 0.025
27 | CCOc1ccc(Cc2cc(C34OCC(CO)(O3)C(O)C(O)C4O)ccc2Cl)cc1 (configuration not stated) [Ertugliflozin] | 1.43 ± 0.46

From the supplement of paper PMC8866396
